Most compounds without a hit are left out; they make up all but 0.57% or so of the library.
PrP UTR inh – inhibition of PrP 5' UTR reporter expression; actives 0.35% (n = 340,000); inhibition, % (concentration not given with the values); cell-based PrP 5' UTR mRNA reporter, plate reader; in the data active means inhibition above about 52%; further: 0 = median of the neutral control wells
Yp Topo-I inh – inhibitors of Yersinia pestis topoisomerase I; actives 0.064% (n = 360,000); AID 504884; activity, % at 10 µM; Y. pestis Topo-I cleavage product accumulation, plate reader; in the data active means activity above about 50%, passing the limit was not always enough; inconclusive means no clear call, values can overlap the other calls
TcdB inh – blocks C. difficile toxin B glycohydrolase activity; TcdB glycohydrolase enzymatic assay, plate reader; inhibition, % at 9.99 µM; actives 0.24% (n = 350,000); in the data active means inhibition above about 10%
Target sequence (P18177 whole entry, looked up): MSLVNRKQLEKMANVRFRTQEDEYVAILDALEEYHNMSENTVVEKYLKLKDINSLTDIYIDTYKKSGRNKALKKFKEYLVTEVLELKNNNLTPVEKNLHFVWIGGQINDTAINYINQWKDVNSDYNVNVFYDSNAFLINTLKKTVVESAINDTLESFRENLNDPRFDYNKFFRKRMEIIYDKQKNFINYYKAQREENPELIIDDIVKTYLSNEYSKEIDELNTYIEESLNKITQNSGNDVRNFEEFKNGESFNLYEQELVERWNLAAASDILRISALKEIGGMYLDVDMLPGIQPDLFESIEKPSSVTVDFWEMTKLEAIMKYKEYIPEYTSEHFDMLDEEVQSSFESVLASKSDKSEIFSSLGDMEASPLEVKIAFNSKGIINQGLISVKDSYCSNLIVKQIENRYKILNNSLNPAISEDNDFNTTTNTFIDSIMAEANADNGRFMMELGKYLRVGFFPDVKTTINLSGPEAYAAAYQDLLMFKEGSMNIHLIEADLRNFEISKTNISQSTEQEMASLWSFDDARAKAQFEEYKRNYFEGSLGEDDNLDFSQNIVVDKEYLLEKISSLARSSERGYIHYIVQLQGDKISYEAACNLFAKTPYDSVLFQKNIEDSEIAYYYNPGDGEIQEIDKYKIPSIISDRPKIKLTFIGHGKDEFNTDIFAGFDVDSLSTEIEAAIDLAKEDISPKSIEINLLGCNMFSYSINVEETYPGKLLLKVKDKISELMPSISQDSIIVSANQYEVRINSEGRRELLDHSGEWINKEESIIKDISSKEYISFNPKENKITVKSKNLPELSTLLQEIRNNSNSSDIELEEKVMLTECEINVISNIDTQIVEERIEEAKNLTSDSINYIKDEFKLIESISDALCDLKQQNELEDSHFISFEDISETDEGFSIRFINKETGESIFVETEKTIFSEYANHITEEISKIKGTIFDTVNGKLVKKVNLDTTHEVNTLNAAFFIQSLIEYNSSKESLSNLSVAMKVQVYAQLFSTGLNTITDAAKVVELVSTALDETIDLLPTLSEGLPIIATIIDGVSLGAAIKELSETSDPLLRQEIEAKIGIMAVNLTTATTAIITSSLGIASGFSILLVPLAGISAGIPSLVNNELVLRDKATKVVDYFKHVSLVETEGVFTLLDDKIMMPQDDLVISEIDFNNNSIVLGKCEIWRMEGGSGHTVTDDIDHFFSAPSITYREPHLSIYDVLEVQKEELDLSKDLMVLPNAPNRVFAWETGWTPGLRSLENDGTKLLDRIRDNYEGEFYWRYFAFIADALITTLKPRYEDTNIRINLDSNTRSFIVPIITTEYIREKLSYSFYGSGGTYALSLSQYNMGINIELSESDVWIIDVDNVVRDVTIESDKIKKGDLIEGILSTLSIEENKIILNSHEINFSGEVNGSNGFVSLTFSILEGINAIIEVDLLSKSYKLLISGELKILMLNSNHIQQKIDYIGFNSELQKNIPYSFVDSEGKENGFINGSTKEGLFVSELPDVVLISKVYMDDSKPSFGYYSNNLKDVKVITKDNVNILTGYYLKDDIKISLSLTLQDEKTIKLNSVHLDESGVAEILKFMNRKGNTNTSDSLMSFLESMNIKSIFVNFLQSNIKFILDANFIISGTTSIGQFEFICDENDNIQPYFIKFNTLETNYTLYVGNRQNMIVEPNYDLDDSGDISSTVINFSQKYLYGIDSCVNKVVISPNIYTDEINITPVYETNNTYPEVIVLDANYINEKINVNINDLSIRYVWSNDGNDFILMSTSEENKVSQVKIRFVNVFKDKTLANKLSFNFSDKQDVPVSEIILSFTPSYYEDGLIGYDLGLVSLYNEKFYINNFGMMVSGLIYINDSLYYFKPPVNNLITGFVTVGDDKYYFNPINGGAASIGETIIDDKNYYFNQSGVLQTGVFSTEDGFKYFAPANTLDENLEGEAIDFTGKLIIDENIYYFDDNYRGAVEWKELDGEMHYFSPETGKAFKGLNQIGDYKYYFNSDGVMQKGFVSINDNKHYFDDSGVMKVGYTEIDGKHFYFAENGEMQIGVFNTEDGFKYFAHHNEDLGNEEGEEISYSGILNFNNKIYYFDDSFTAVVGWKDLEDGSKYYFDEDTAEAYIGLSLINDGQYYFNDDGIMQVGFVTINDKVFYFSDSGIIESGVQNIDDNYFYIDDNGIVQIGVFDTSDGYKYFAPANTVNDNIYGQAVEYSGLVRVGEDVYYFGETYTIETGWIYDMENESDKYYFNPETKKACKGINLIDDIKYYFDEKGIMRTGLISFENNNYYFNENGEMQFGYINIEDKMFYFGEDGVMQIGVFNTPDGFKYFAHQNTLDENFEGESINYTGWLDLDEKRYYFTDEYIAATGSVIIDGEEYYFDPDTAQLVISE
Mtb BioA inh – blocks M. tuberculosis BioA enzyme activity | AID 602481 | inhibition, % at 9.99 µM | actives 0.096% (n = 360,000) | purified M. tuberculosis BioA enzyme, plate reader; in the data active means inhibition above about 40%; inconclusive means no clear call, values can overlap the other calls
PrP UTR cherry – prion 5' UTR mRNA inhibition, cherry-pick retest; inhibition, % at 2.5 µM; actives 48% (n = 1,100); cell-based prion protein 5' UTR reporter, plate reader; shares compounds with PrP UTR inh; in the data active means inhibition above about 54%; inconclusive means no clear call, values can overlap the other calls
Starred values were filed as active, the others as inactive.

How did OCCN1CCN(CC/C=C2/c3ccccc3Sc3ccc(Cl)cc32)CC1 do in these assays?
PrP UTR inh: 82.4*; Yp Topo-I inh: 6.7; TcdB inh: 6.3; Mtb BioA inh: 2.8; PrP UTR cherry: -19.3

How did COc1ccc2c(=O)cc(-c3cccnc3)oc2c1OC do in these assays?
PrP UTR inh: 53.8*; Yp Topo-I inh: -7.3; TcdB inh: 0.9; Mtb BioA inh: -4.3; PrP UTR cherry: -5.3

What do the screens show for `O=C(Nc1cc2ccccc2oc1=O)c1ccccc1`?
PrP UTR inh: 57.5*; Yp Topo-I inh: -4.5; TcdB inh: 1.3; PrP UTR cherry: 63.2*

How did O=C(C[C@H]1CC[C@H](NC(=O)c2ccncc2)[C@@H](CO)O1)Nc1ccccc1 do in these assays?
TcdB inh: -1.7; Mtb BioA inh: -1.5

Results for Cc1ccccc1N=Nc1c(N)n[nH]c1N ?
PrP UTR inh: 54.7*; Yp Topo-I inh: -1.6; TcdB inh: 3.9; Mtb BioA inh: 0.5; PrP UTR cherry: -26.4

How did CC1(C(=O)O)CC12c1ccccc1-c1ccccc12 (stereo unspecified) do in these assays?
PrP UTR inh: 62.1*; Yp Topo-I inh: 2.6; TcdB inh: 1.2; PrP UTR cherry: -21.5

How did O=C(C[C@H]1CC[C@H](NC(=O)CN2CCOCC2)[C@H](CO)O1)NCc1cccc(F)c1 do in these assays?
TcdB inh: 0.8; Mtb BioA inh: -0.9

How did O=S(=O)(O)c1cc(Cl)cc(N=Nc2ccc(O)cc2O)c1O do in these assays?
PrP UTR inh: -8.0; Yp Topo-I inh: -17.9; TcdB inh: 0.4

Results for COc1ccc(CNC(=O)C2CCN(S(=O)(=O)c3c(C)n[nH]c3C)CC2)cc1 ?
PrP UTR inh: -18.4; Yp Topo-I inh: -4.7; Mtb BioA inh: 1.1

How did Cc1nc2c(-c3ccc(Cl)cc3)cnn2c(N)c1-c1ccc(F)cc1 do in these assays?
PrP UTR inh: 56.4*; Yp Topo-I inh: -5.0; TcdB inh: 1.7; Mtb BioA inh: 4.6; PrP UTR cherry: 5.1

How did C[C@H]1CN([C@@H](C)CO)C(=O)c2cc(NC(=O)NC3CCCCC3)ccc2O[C@@H]1CN(C)C(=O)Nc1ccc(F)cc1 do in these assays?
TcdB inh: 0.5; Mtb BioA inh: -0.6

What do the screens show for `Cc1ccc(Nc2nc(-c3c(C)nc4ccccn34)cs2)cc1`?
PrP UTR inh: 59.4*; Yp Topo-I inh: -8.5; Mtb BioA inh: -0.9; PrP UTR cherry: 82.5*

How did CCCNC(=O)Nc1ccc2c(c1)OC[C@@H](C)N(C(=O)C1CC1)C[C@H](C)[C@H](OC)CN(C)C2=O do in these assays?
TcdB inh: -10.9; Mtb BioA inh: -2.7

What do the screens show for `COc1ccc(-c2cn3cc(C)ccc3n2)cc1OC`?
PrP UTR inh: -36.0; Yp Topo-I inh: 4.0; Mtb BioA inh: 7.8

How did O=C(c1ccco1)N1CCN(S(=O)(=O)/C=C/c2ccccc2)CC1 do in these assays?
PrP UTR inh: 56.4*; Yp Topo-I inh: 3.3; TcdB inh: 0.4; PrP UTR cherry: 11.4

How did COCc1nnc(NS(=O)(=O)c2ccc(OC)cc2)s1 do in these assays?
PrP UTR inh: 61.7*; Yp Topo-I inh: 3.8; TcdB inh: 1.5; Mtb BioA inh: -0.8; PrP UTR cherry: -22.3

Results for Nc1ncnc(Oc2cccc3cccnc23)c1[N+](=O)[O-] ?
PrP UTR inh: 67.4*; Yp Topo-I inh: 1.6; TcdB inh: 2.8; PrP UTR cherry: 31.9

Results for O=C1OCCN1C(=O)[C@H]1[C@H](c2ccccc2)C(c2ccc(F)cc2)=NN1c1ccc(Br)cc1 ?
PrP UTR inh: 66.8*; Yp Topo-I inh: -14.2; TcdB inh: -0.8; Mtb BioA inh: -0.7; PrP UTR cherry: -10.4

How did O=C(c1ccncc1)N1CC(=O)N2[C@H](C1)[C@@H](c1ccc(-c3ccccc3)cc1)[C@@H]2CO do in these assays?
TcdB inh: -0.9

Results for Cc1noc(C)c1NC(=O)Nc1ccc2c(c1)CC(=O)N([C@@H](C)CO)C[C@@H](C)[C@@H](CN(C)S(=O)(=O)c1ccc(Cl)cc1)O2 ?
TcdB inh: 0.6

What do the screens show for `O=C(Nc1ccc(N2CCOCC2)cc1)c1cnsn1`?
PrP UTR inh: 67.6*; Yp Topo-I inh: -6.2; Mtb BioA inh: 5.2; PrP UTR cherry: 76.8*

Results for CCCC1=Nc2cc(C(=O)NCCCOC(C)C)ccc2Sc2ccccc21 ?
PrP UTR inh: -8.8; Yp Topo-I inh: 3.6; Mtb BioA inh: -0.9

Results for CC(C)CCN(C(=S)Nc1cccc(F)c1)C1CCN(C(C)C)CC1 ?
PrP UTR inh: 79.2*; Yp Topo-I inh: -13.8; TcdB inh: 1.5; PrP UTR cherry: -18.6

What do the screens show for `CC(C)=CCN1CCN(CC#Cc2ccccc2)CC1CCO` (stereo unspecified)?
PrP UTR inh: -24.8; Yp Topo-I inh: -5.4; TcdB inh: 0.3; Mtb BioA inh: -0.5

Assay outcomes from PubChem BioAssay.
